High-throughput results from PubChem BioAssay.
IMPase inh – IMPase inhibition in cells; 120,000 tested, under 10 active; inhibition (IP1 accumulation), % at 46.1 µM; AID 901; CHO-M1 cells, IP1 accumulation, HTRF TR-FRET ratio; P97697; active = well fitted curve in the direction sought with a large enough effect in the signal ratio, not every such curve was filed as active; inconclusive = small, poorly fitted or top-dose-only effect, or a change in a side signal; inactive = no such curve, though single readings can be large or run the other way; the % refers to the signal ratio;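 also: cells stimulated with carbachol in lithium chloride buffer; plate controls were DMSO basal wells for no effect and reference inhibitor wells for full effect; higher means more IMPase inhibition seen as more IP1 and lower FRET ratio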
Target sequence (P97697 whole entry, looked up): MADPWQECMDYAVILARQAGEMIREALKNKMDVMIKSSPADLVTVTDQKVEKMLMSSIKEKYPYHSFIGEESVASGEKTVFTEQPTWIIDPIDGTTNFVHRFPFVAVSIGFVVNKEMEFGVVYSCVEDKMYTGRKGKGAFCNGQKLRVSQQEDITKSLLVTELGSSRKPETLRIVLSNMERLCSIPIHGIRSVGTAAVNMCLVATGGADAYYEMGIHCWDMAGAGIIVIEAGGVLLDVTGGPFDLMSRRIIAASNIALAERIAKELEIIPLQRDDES
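In this qHTS, compounds (final up to 46 uM) act on CHO-M1 cells that are then activated through the M1 receptor with carbachol, in pH 7.4 buffer containing 50 mM LiCl, for 30 min. IP1 accumulation is quantified by the IP-One immunoassay.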
HPGD inh – blocks human HPGD enzyme activity; AID 894; purified HPGD, NADH fluorescence kinetic, PGE2 substrate; P15428; hit rate 4.3% among 150,000; Potency, µM, for the others: at the top dose activity change, negative = inhibition, hits mostly inhibitors; also: potency is read from the fitted curve at half-maximal effect
Target sequence (P15428 whole entry, looked up): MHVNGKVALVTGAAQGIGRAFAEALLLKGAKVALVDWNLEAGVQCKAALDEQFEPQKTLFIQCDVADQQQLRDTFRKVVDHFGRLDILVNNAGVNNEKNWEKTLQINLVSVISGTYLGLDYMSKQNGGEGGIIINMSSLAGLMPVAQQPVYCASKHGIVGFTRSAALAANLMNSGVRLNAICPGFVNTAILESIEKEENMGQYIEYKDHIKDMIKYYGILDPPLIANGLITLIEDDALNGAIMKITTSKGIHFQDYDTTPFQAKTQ
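20 nM HPGD preincubated 15 min at room temperature with compound in 50 mM Tris-HCl pH 8, 0.01% Tween 20. Started with 1 mM NAD+ and 30 uM prostaglandin E2; NADH fluorescence (360/450 nm) read 5 times over 30-s intervals, last minus first.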
ALDH1A1 block – blocks purified human ALDH1A1 activity; AID 1030; Purified ALDH1A1, NADH fluorescence, propionaldehyde substrate; hit rate 7.3% among 220,000; Potency, µM (series often up to 75.3 µM), without a hit: at the top dose activity, negative = inhibition, actives largely listed as inhibitors;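 also: potency is read from the fitted curve at half-maximal effect; plate controls were no enzyme wells and a reference inhibitor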
* = called active by the depositor; [ ] = dose if it differs, or a comment. A selection: hits, their analogues and other compounds. The true share with any hit is near 9%. Unless noted, calls follow the shape of the dose curve; as a rule, active = well fitted inhibition curve with a large enough effect (not every such curve was filed as active); inconclusive = small, poorly fitted or top-dose-only effect, or another doubt; inactive = no such curve, though single readings can be large or run the other way. Unless noted, % is scaled to controls: 0 for no effect and ±100 for the full control effect.

What do the screens show for `CC(Sc1nc(-c2ccccc2)cs1)C(=O)Nc1ccc(Cl)cn1` (stereo unspecified)?
IMPase inh: 9; HPGD inh: 4%; ALDH1A1 block: 18%

Results for Cc1cccc(N(CC(=O)NCc2ccc3c(c2)OCO3)C(=O)CCC(=O)Nc2ccccn2)c1 ?
IMPase inh: 3; HPGD inh: 5%; ALDH1A1 block: -11%

What do the screens show for `CCCCc1nc2c(c3c1C[C@H](C)OC3)CN(C(=O)c1ccco1)CC2`?
HPGD inh: -7%; ALDH1A1 block: 14%[13.5 µM]

What do the screens show for `N#Cc1ccc(CN2CCCC3(CCN(C(=O)c4cc(C(F)(F)F)cc(C(F)(F)F)c4)CC3)C2)cc1`?
HPGD inh: -12%; ALDH1A1 block: 2%

Results for Fc1ccccc1-n1c(-c2ccc3ccccc3n2)n[nH]c1=S ?
ALDH1A1 block: 17%

How did O=C(O)CN1CCN(Cc2ccccc2F)C1=O do in these assays?
ALDH1A1 block: -8%

What do the screens show for `CCOC(=O)CN1C(=O)N[C@@H](c2ccc(Br)cc2)C(C(=O)OC)=C1C`?
HPGD inh: 1%; ALDH1A1 block: -3%[13.5 µM]

Results for O=C(NCc1cccs1)c1csc2c1CCCCC2 ?
IMPase inh: 1; HPGD inh: 22µM*; ALDH1A1 block: inconclusive

How did FC(F)(F)c1ccccc1-c1cc(NCc2cccs2)ncn1 do in these assays?
ALDH1A1 block: -5%

How did CCn1c(SCC(=O)O)nnc1C1CCCCC1 do in these assays?
IMPase inh: 6; HPGD inh: -1%; ALDH1A1 block: 5%

What do the screens show for `CC(=O)[C@]1(O)CC[C@@H]2[C@H]3C[C@@H](C)C4=CC(=O)CC[C@@]4(C)C3[C@@H](O)C[C@]21C` (stereo partly specified)?
HPGD inh: -18%; ALDH1A1 block: inconclusive

Results for Cc1ccc(OCCn2cnc3ccccc3c2=O)c([N+](=O)[O-])c1 ?
HPGD inh: -6%; ALDH1A1 block: 9%

Results for CCN(CC)c1ccc(-n2c(C)cc(C=O)c2C)cc1 ?
IMPase inh: -3; HPGD inh: 2%; ALDH1A1 block: 10µM*

How did C=CCNC(=O)CSc1n[nH]c(-c2cc(Cl)ccc2OC)n1 do in these assays?
ALDH1A1 block: 1%

How did CC1(C)Cc2c(c(=S)nc(-c3ccccc3)n2CCCN2CCOCC2)CO1 do in these assays?
IMPase inh: -2; HPGD inh: -18%; ALDH1A1 block: -5%

How did CCCCCC(=O)NC(=S)Nc1ccc(N2CCCCC2)c(Cl)c1 do in these assays?
IMPase inh: -8; ALDH1A1 block: 8%

Results for O=C(C[N+]1(CC#Cc2ccccc2)CCOCC1)c1ccc(Cl)cc1 ?
ALDH1A1 block: 22µM*

What do the screens show for `CSc1nnc(-c2cccc(C)c2)n1N`?
IMPase inh: 3; HPGD inh: -14%; ALDH1A1 block: 4%

What do the screens show for `CCN(CC)S(=O)(=O)c1ccc(/C(O)=C(\C#N)c2nc3ccccc3n2C)cc1`?
IMPase inh: 4; HPGD inh: -18%; ALDH1A1 block: 20µM*

Results for CCOc1ccc(C(=S)NC2CCCCC2)cc1OC ?
IMPase inh: 5; HPGD inh: 20µM*; ALDH1A1 block: 40µM*

Results for CC(=O)c1cc2c(cc1NC(=O)CN1CCCCCCC1)OCO2 ?
IMPase inh: 9; HPGD inh: -10%; ALDH1A1 block: 10µM*

How did O=C(OCCN1CCCCC1)c1ccccc1Cl do in these assays?
IMPase inh: -4; HPGD inh: inconclusive; ALDH1A1 block: 4%

Results for N#Cc1cccc(NC(=O)N2CC[C@@]3(CCCNC3)C2)c1 ?
HPGD inh: -6%; ALDH1A1 block: inconclusive

How did COc1ccc(C)cc1NS(=O)(=O)c1ccc2c(c1)[C@H]1C=CC[C@H]1[C@@H](c1cccc(Cl)c1)N2 do in these assays?
IMPase inh: -2

Results for CCOc1ccccc1NC(=O)CSc1ccc([N+](=O)[O-])cc1 ?
ALDH1A1 block: 20µM*

How did O=C(NCc1ccccc1)c1ccc(N2C(=O)C3CCCCC3C2=O)cc1 (stereo unspecified) do in these assays?
HPGD inh: -6%; ALDH1A1 block: inconclusive

How did O=C1c2ccccc2NC(c2ccc(Cl)cc2Cl)N1O (stereo unspecified) do in these assays?
IMPase inh: 11; HPGD inh: -12%; ALDH1A1 block: 2%

How did Cc1ccsc1/C=C1\SC(=S)N(CC2CCCO2)C1=O (stereo unspecified) do in these assays?
ALDH1A1 block: 1µM*

Results for CCN(CC)c1ccc(/C=N/N2CCOCC2)cc1 ?
IMPase inh: 23; HPGD inh: -18%; ALDH1A1 block: 22µM*

Results for CCn1c(SCC(=O)N/N=C/C=C\c2ccco2)nc2ccccc21 ?
IMPase inh: -10; HPGD inh: inconclusive; ALDH1A1 block: 10µM*

Results for COc1ccc(N2C(=O)CC(Sc3ncccc3C(=O)O)C2=O)cc1 (stereo unspecified) ?
IMPase inh: -9; HPGD inh: -4%; ALDH1A1 block: inconclusive

Results for COCCn1c(CN2CCc3ccccc3C2)nc2c1c(=O)n(C)c(=O)n2C ?
ALDH1A1 block: 5%

Results for O=C(c1ccco1)N1CCN(S(=O)(=O)c2ccc(S(=O)(=O)NC3CCCCC3)cc2)CC1 ?
IMPase inh: 8; ALDH1A1 block: -13%

Results for CN1/C(=C\C(=S)NC(=O)c2ccccc2Cl)C(C)(C)c2ccccc21 ?
HPGD inh: -14%; ALDH1A1 block: inconclusive

Results for Cn1cnnc1Sc1ccc(C(=O)NCCC(c2ccccc2)c2ccccc2)cc1[N+](=O)[O-] ?
HPGD inh: -20%; ALDH1A1 block: 20µM*

What do the screens show for `COc1cc(C(=O)N(Cc2ccco2)Cc2cc3ccccc3[nH]c2=O)cc(OC)c1OC`?
IMPase inh: 5; HPGD inh: -19%; ALDH1A1 block: 22µM*

What do the screens show for `COc1cccc(C2C(C(N)=O)=C(C)Nc3ncnn32)c1` (stereo unspecified)?
IMPase inh: 3

Results for Cc1cccc(-n2c(C)cc(/C=N/n3cnnc3)c2C)c1 ?
IMPase inh: 12; HPGD inh: -8%; ALDH1A1 block: inconclusive

Results for Nc1cc(C2CCCC2)nn1-c1ccccc1 ?
IMPase inh: inconclusive; HPGD inh: -21%; ALDH1A1 block: -3%

How did C=C1CSc2nc(=O)c3c4c(sc3n21)CCCC4 do in these assays?
IMPase inh: 4; HPGD inh: 14µM*; ALDH1A1 block: -15%

Results for O=C(CSCC(=O)OCC(=O)c1ccc(Br)cc1)Nc1cccc2ccccc12 ?
IMPase inh: -1; HPGD inh: -21%; ALDH1A1 block: -13%

What do the screens show for `Cc1ccc2oc3c(c(=O)c2c1)C(c1ccc(F)cc1)N(CCCN1CCOCC1)C3=O` (stereo unspecified)?
IMPase inh: -4; HPGD inh: -25%; ALDH1A1 block: 3.5µM*

What do the screens show for `Cc1ccc2nc(SC(C)C(=O)N3CC(C)OC(C)C3)[nH]c2c1` (stereo unspecified)?
ALDH1A1 block: -2%

How did O=C(NCc1ccco1)c1cccc(-c2nnc(-c3ccccc3)o2)c1 do in these assays?
IMPase inh: 23; HPGD inh: 13µM*; ALDH1A1 block: inconclusive

What do the screens show for `COc1ccccc1NC(=O)Nc1c(C)nn(C)c1C`?
ALDH1A1 block: 7%

What do the screens show for `CC(=O)Nc1ccc(C(=O)OCC(=O)Nc2ccccc2F)cc1`?
ALDH1A1 block: 6%

What do the screens show for `O=[N+]([O-])c1ccc(OCC(O)CN2CCN(c3ccccc3F)CC2)cc1` (stereo unspecified)?
HPGD inh: -6%; ALDH1A1 block: 8%
